Several values for one entry are separate records, joined by “and”; a condition that tells them apart may be missing. Equal values may be shown once.

What all share (type): functional
Assay [1] concerns the target Solute carrier family 2, facilitated glucose transporter member 1 (Homo sapiens) (UniProt P11166). Briefly: ST_JUDE_LEISH: Cytotoxicity at 2uM final concentration against transgenic Leishmania Mexicana promastigotes LmGLUT1 that are glucose transport deficient and complemented with the human glucose transporter GLUT1. Activity is measured by DNA content using SYBR green in vitro.

The target in assay [2] is Hexose transporter 1 (Plasmodium falciparum) (UniProt O97467). The assay can be described thus: ST_JUDE_LEISH: Cytotoxicity at 2uM final concentration against transgenic Leishmania Mexicana promastigotes LmPfHT that are glucose transport deficient and complemented with the Plasmodium falciparum hexose transporter. Activity is measured by DNA content using SYBR green in vitro.

The target in assay [3] is Glucose transporter (Leishmania mexicana) (UniProt O61059). The assay can be described thus: ST_JUDE_LEISH: Cytotoxicity at 2uM final concentration against transgenic Leishmania Mexicana promastigotes LmGT2 that are glucose transport deficient and complemented with the L. Mexicana glucose transporter 2. Activity is measured by DNA content using SYBR green in vitro.

Solute carrier family 2, facilitated glucose transporter member 1 (Homo sapiens), sequence (P11166 whole entry): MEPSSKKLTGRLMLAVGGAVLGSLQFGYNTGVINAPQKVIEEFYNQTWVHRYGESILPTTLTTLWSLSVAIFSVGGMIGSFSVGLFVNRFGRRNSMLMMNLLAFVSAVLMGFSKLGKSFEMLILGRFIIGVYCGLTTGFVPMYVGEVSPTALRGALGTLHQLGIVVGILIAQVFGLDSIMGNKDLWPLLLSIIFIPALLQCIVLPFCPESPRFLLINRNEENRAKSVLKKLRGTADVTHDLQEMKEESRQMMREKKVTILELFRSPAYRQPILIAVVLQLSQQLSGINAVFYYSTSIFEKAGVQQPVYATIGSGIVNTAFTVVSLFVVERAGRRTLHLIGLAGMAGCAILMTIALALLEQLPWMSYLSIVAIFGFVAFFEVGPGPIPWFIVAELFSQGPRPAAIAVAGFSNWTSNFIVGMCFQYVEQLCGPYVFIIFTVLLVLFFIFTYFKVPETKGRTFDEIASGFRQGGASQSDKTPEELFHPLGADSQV

In the case of `CN1CCc2ccc(NC(=O)Nc3ccc(-c4ccccc4)cc3)cc2C1`, the inhibition (usually the drop in the measured response relative to a control, in per cent) in assay [1] amounted to 1.53%; in assay [2], 0.83%; in assay [3] it was 0.87%.
For `CCn1ccc2c(N3CCCS3(=O)=O)cc(C(=O)N[C@@H](Cc3ccccc3)[C@H](O)CNC3CCCCC3)cc21`, in that order: -0.74%, 1.64% and 5.33%.
For `C#CCNC(=O)c1ccc(-c2ccnc(Nc3cccc(CCCN4CCOCC4)c3)n2)s1`, in that order: 37.4%, 37.9% and 27.2%.
The like results for `CC(C)c1sc(N2CCN(C)CC2)nc1C(=O)NCCc1cccc(Cl)c1` were, in that order, 6.7%, 3.42% and 3.93%.
As for `CC1CN(S(=O)(=O)c2ccc(NC(=O)c3cc(-c4ccccc4O)n[nH]3)cc2)CC(C)O1` (configuration not stated), the results for the inhibition in assay [1], in assay [2] and in assay [3] were 4.88%, 5.64% and 4.67%, respectively.
For `COc1cc(CNC[C@@H](O)[C@H](Cc2ccccc2)NC(=O)c2cc(OC(C)C)cc(N3CCCS3(=O)=O)c2)cc(OC)c1`, in that order: 4.85%, 4.74% and 2.1%.
For `COCCN1CCN(Cc2ccc(-c3ccc(-c4nc5cccc(C)c5[nH]4)s3)cc2)CC1`, in that order: 8.84%, 6.85% and 4.87%.
For `CCOc1ccc(-c2nonc2NC(=O)c2ccc(Cl)cc2)cc1OCC`, in that order: 4.45%, 4.43% and 4.61%.
With `Cc1nc(-c2ccc(C#N)cc2)sc1C(=O)NCCCCN1CCC(c2ccc3c(c2OCCO)CCCC3)CC1`, the inhibition in assay [1] turned out to be 6.87%; in assay [2], 6.02%; in assay [3], 3.7%.
The like results for `NCCNc1ccnc2cc(Cl)ccc12` were, in that order, 0.54%, 1.61% and 1.05%.
For `Cc1cc(N)c2cc(NC(=O)/C=C/c3ccccc3)ccc2n1`, in that order: -0.18%, 0.45% and -0.79%.
For `CCCCCCC(C)c1cc(OCCN(CC)CC)c2c(c1)OC(C)(C)C=C2c1ccncc1` (configuration not stated), in that order: -0.93%, 0.33% and -1.02%.
Turning to `O=S1(=O)NCc2ccc(Nc3nccc(Nc4ccc5c(cnn5Cc5ccccc5)c4)n3)cc21`, the figures for the inhibition in assay [1], in assay [2] and in assay [3] were -0.8%, 6.35% and -1.65%, respectively.
In the case of `CCN(CC)/C(=N/C(=N)Nc1ccc(Cl)c(Cl)c1)NCCCCCCN/C(=N\C(=N)Nc1ccc(Cl)c(Cl)c1)N(CC)CC`, the values for the inhibition in assay [1], in assay [2] and in assay [3] were 1.15%, -1.65% and -1.49%, respectively.
With `Cc1[nH]c2cc(F)ccc2c(=O)c1Cc1ccc(Cl)cc1.Cc1[nH]c2cccc(F)c2c(=O)c1Cc1ccc(Cl)cc1`, the inhibition in assay [1] is 23.5% and 29.2%; in assay [2] it was 37.3% and 55.7%; in assay [3] it was 14.3% and 15%.
In the case of `CCCCC1(c2ccc(F)cc2)NC(=O)N(CC(=O)c2cc(C)n(Cc3ccco3)c2C)C1=O` (configuration not stated), the inhibition in assay [1] is -0.18%; in assay [2], 0.18%; in assay [3], -0.26%.
For `COc1cc2ccccc2c(OC)c1CNCCCCCCNCc1c(OC)cc2ccccc2c1OC`, in that order: 11.1%, 7.88% and 12.4%.
For `CC(CCc1ccccc1)NCC(O)c1ccc2c(c1)S(=O)(=O)c1ccccc1N2` (configuration not stated), in that order: 1.67%, 1.25% and 2.14%.
The like results for `COc1ccc2[nH]c(C(=O)Nc3cccc(-c4ccc(CN(C)C)cc4)c3)cc2c1` were, in that order, 3.16%, 1.78% and -0.5%.
As for `O=C(Cc1ccc[n+]([O-])c1)Nc1cccc(-c2cccc(-c3nc4cc(C(F)(F)F)ccc4[nH]3)c2)c1`, the inhibition in assay [1] was 2.28%; in assay [2], -0.06%; in assay [3], 5.03%.
Consider `O=[N+]([O-])c1ccc2ncnc(Nc3ccc(F)c(Cl)c3)c2c1`, for which the inhibition is 2.27% in assay [1], 0.68% in assay [2] and 2.32% in assay [3].
For `O=C(Nc1cccc(F)c1)N(Cc1ccc(-c2ccc(CN3CCNCC3)cc2)cc1)C1CCN(Cc2ccccc2)CC1`, in that order: -0.04%, -0.99% and -1.59%.
With `COc1cc(NC(=O)c2c(-c3c(Cl)cccc3Cl)noc2C)c(OC)cc1Cl`, the inhibition was determined as 3% in assay [1], 4.65% in assay [2] and 3.12% in assay [3].
As to `COC(=O)c1cccc(CNCc2ccc(-c3ccc(-c4nc5cccc(C)c5[nH]4)s3)cc2)c1`, the inhibition in assay [1] worked out at 6.31%; in assay [2] it was 2.96%; in assay [3], 1.56%.
As to `O=C(Cn1c(SCc2cccc(F)c2F)cc(=O)c2ccccc21)N(CCn1ccnc1)Cc1ccc(-c2ccc(C(F)(F)F)cc2)cc1`, the inhibition in assay [1] is 5.51%; in assay [2], 5.78%; in assay [3], 2.82%.
The like results for `COc1ccc(NC2=C(c3ccccc3)C(=O)c3ccccc32)cn1` were, in that order, 7.83%, 4.66% and 3.49%.
For `Cc1cccc2nc(-c3cccc(-c4cccc(CN5CCC(CO)CC5)c4)c3)[nH]c12`, in that order: 9.53%, 8.91% and 8.87%.
As for `Cc1[nH]c(C)c(-c2ccc(Oc3ccc(C(F)(F)F)cc3)cc2)c(=O)c1Br`, the inhibition in assay [1] was 3.22%; in assay [2] it was 5.35%; in assay [3], 3.05%.
For `CCOC(=O)c1ccc(-c2cnc(N)c(-c3nc4cccc(C)c4[nH]3)c2)cc1`, in that order: 6.18%, 6.96% and 4.47%.
For `CCNc1cc(C)nc(Nc2ccc(NC(=O)c3ccc(OC)c(OC)c3)cc2)n1`, in that order: 5.48%, 1.84% and 2.34%.
For `O=C(Nc1ccc2oc(-c3ccc(Br)cc3)nc2c1)c1ccc([N+](=O)[O-])o1`, in that order: 10.3%, 6.94% and 6.73%.
For `COc1ccc(-c2cccc(NC(=O)c3ccc(C#N)cc3)c2)cc1CN1CCCN(C)CC1`, the inhibition in assay [1] came out at 3.34%; in assay [2] it was 2.59%; in assay [3], 0.9%.
The like results for `COc1ccc(CCN2CCC(CN(C)Cc3cnn(-c4ccccc4)c3)CC2)cc1` were, in that order, 4.24%, 6.13% and 7.63%.
The like results for `Cc1cc(O)c(CN(C)Cc2ccc3c(c2)OCO3)cc1C(C)C` were, in that order, -0.84%, -1.41% and 0.04%.
The like results for `COc1cc2[nH]c(-c3ccc(O)cc3)c(C)c(=O)c2c(OC)c1OC` were, in that order, 2.67%, 0.09% and -2.9%.
As for `CCCCCCCCCN1CC[C@@H](CCCc2ccnc3ccc(O)cc23)[C@@H](CC)C1`, the figures for the inhibition in assay [1], in assay [2] and in assay [3] were -2.45%, -2.37% and -1.91%, respectively.
For `COc1ccccc1C1CCN(C2CCC(NC(=O)c3cc(-c4ccc(Cl)cc4)cs3)CC2)CC1` (configuration not stated), in that order: -0.61%, 2.96% and 0.71%.
For `O=C(C=Cc1cn(-c2ccccc2)nc1-c1cccs1)N1CCN(c2ccncc2)CC1`, in that order: 1.81%, 0.46% and -3.76%.
The like results for `COc1ccc(CNC(=O)Nc2cc3cc(-c4ccc(CN5CCCC5)cc4)ccc3n3c(C)nnc23)cc1` were, in that order, 2.37%, 0.34% and 0.89%.
In the case of `CNC(=O)Cc1ccc(C(=O)Nc2cccc(-c3ccc(-c4nc5cccc(C)c5[nH]4)s3)c2)cc1`, the figures for the inhibition in assay [1], in assay [2] and in assay [3] were 3.65%, 2.74% and 1.79%, respectively.
The like results for `CC(C)(CNC(=O)C1CCN(CC2CCCCC2)CC1)c1nc(-c2ccc(Cl)c(O)c2)c(-c2ccncc2)[nH]1` were, in that order, 1.84%, 0.23% and 2.71%.
On to `O=C(Nc1ccncc1)c1cc(C(=O)Nc2ccncc2)cc([N+](=O)[O-])c1`, for which the values for the inhibition in assay [1], in assay [2] and in assay [3] were -0.17%, -3.19% and -0.41%, respectively.
For `CCN1CCN(c2ccc(NC(=O)c3cc4c(C)nn(-c5ccccc5)c4s3)cc2C)CC1`, in that order: 1.44%, 3.9% and -1.39%.
The like results for `O=C(NC1CCN(Cc2ccccc2)C1)c1ccc(Nc2ccc(Br)cc2)nc1` (configuration not stated) were, in that order, 1.79%, 0.12% and -1.43%.
For `CO/C(=C/C=C/c1cc2cc(Cl)c(Cl)cc2[nH]1)C(=O)NC1CC(C)(C)N(C)C(C)(C)C1`, in that order: 2.45%, 0.74% and -0.41%.
As to `CN1CCN(c2ccnc3ccc(NC(=O)Nc4ccc5c(c4)CCC5=O)cc23)CC1`, the inhibition in assay [1] is 3.7%; in assay [2] it was 2.43%; in assay [3], 5.45%.
Consider `Cc1cc(CNCCCCCNCc2ccc(Cl)cc2)ccc1O`, for which the inhibition in assay [1] turned out to be 1.35%; in assay [2] it was 1.91%; in assay [3], 2.91%.
The like results for `OCCC1CCN(Cc2ccc(-c3ccc(-c4nc5ccccc5[nH]4)cc3)cc2)CC1` were, in that order, 8.45%, 5.85% and 5.76%.
The like results for `Cc1cc2c(cc1C(F)(F)F)N(C(=O)Nc1cc(OCCN(C)C)cc(C(F)(F)F)c1)CC2` were, in that order, -0.72%, -1.6% and -0.42%.

For the origin of these results see ChEMBL document CHEMBL3433997, “St. Jude Leishmania screening dataset” (2016).
